# Several values for one entry are separate records, joined by “and”; a condition that tells them apart may be missing. Identical values can stand only once. Activity calls are given as the source filed them. Rule as the data show it, unless noted: active = inhibition above about 80%; inactive = the rest.
# Experiments:
# [1] = sensitizers of A549 cells to miR-34 induction, primary screen, imaging, A549 dox-inducible miR-34, nuclei and caspase counts (AID 1347080;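 active = compounds whose cell count with miR-34 switched on is under 0.7 times the count with it off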); conditions: A549 miR-34 inducible, Hoechst nuclei count, 48 h
# [2] = survival rescue of mitochondrial mutant cells in low glucose, primary screen, MELAS cybrids, Rieske KO mouse fibroblasts, CellTiter-Glo (AID 1508586;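 active = mean z-score across replicates of 1.96 or higher in either the MELAS or the Rieske mutant cell line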;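 also: z relative to plate mean and SD of compound and empty wells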)
# [3] = LFS_MB_P medulloblastoma growth inhibition, cell-based, chromothripsis tumors, cisplatin or BGB combos (AID 1671449); conditions: LFS_MB_P medulloblastoma cells;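 also: cells exposed for 96 hours; 0% = vehicle DMSO and 100% = killing by high DMSO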
# [4] = HDN33 neuroblastoma growth inhibition, cell-based, chromothripsis tumors, cisplatin or BGB combos (AID 1671450); conditions: HDN33 neuroblastoma cells, stronger effect = higher value;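 also: cells exposed to compound for four days; 0% = vehicle DMSO and 100% = cell killing by high DMSO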
# [5] = ICB984 medulloblastoma cell growth inhibition, synergistic combos for chromothripsis tumors, cisplatin or BGB combos (AID 1671451; call rule not given here;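 also: cells exposed for 96 hours before readout; 0% = vehicle DMSO and 100% = killing by high DMSO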); conditions: ICB984 medulloblastoma cells, drug combinations, stronger effect = higher value
# [6] = LFS_MB_1R medulloblastoma cell growth inhibition, synergistic combos for chromothripsis tumors, cisplatin or BGB combos (AID 1671452); conditions: LFS_MB_1R medulloblastoma cells, stronger effect = higher value;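 also: cells exposed for 96 hours before readout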
# [7] = HTB85 osteosarcoma cell growth inhibition, synergistic combos for chromothripsis tumors, BGB or cisplatin IC20 combos (AID 1671453); conditions: HTB85 osteosarcoma cells, drug combinations, stronger effect = higher value;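 also: cells exposed for 96 hours before readout; 0% = vehicle DMSO and 100% = high DMSO killing control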
# [8] = CRL2098 osteosarcoma cell growth inhibition, synergistic combos for chromothripsis tumors, BGB or cisplatin IC20 combos (AID 1671454); conditions: CRL2098 osteosarcoma cells, drug combinations, stronger effect = higher value;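 also: cells exposed for 96 h before readout; 0% = vehicle DMSO and 100% = killing by high DMSO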
# [9] = HD-MB03 medulloblastoma cell growth inhibition, synergistic combos for chromothripsis tumors, BGB or cisplatin IC20 combos (AID 1671455; in the data active = inhibition above about 83%;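 also: 0% = vehicle DMSO and 100% = high DMSO as cytotoxic control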); conditions: HD-MB03 medulloblastoma cells, stronger effect = higher value
# [10] = UWB1.289 ovarian carcinoma cell growth inhibition, synergistic combos for chromothripsis tumors, BGB or cisplatin combos (AID 1671456); conditions: UWB1.289 ovarian carcinoma cells, stronger effect = higher value;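 also: cells exposed to compound for four days; 0% = vehicle DMSO and 100% = killing by high DMSO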
# [11] = LFS_MB_2R medulloblastoma cell growth inhibition, synergistic combos for chromothripsis tumors, cisplatin combos (AID 1671457); conditions: LFS_MB_2R medulloblastoma cells, stronger effect = higher value;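 also: cells exposed to compound for four days before readout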
# [12] = MDA-MB-436 breast carcinoma cell growth inhibition, synergistic combos for chromothripsis tumors, BGB or cisplatin combos (AID 1671458; call rule not given here;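 also: cells exposed for 96 hours; 0% = vehicle DMSO and 100% = killing by high DMSO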); conditions: MDA-MB-436 breast carcinoma growth inhibition, drug combinations, stronger effect = higher value
# [13] = UWB1.289_BRCA1 ovarian cancer growth, cell-based, BGB or cisplatin combinations (AID 1671459); conditions: UWB1.289 BRCA1 ovarian carcinoma, drug combinations, stronger effect = higher value
# [14] = human astrocyte viability loss, single and combined drugs, cytotoxicity control for chromothriptic childhood tumor combination screen, cell-based, BGB or cisplatin IC20 combos (AID 1671460); conditions: Human astrocytes, drug combinations, stronger effect = higher value;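 also: cells exposed to compounds for 96 hours before viability readout; 0% = vehicle and 100% = killing control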
# [15] = growth inhibition of BT084 medulloblastoma cells, cell-based, ICGC_MB145, cisplatin and BGB IC40 combos (AID 1671461); conditions: drug combinations, stronger effect = higher value;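 also: cells exposed to drugs for 96 hours; 0% = vehicle DMSO and 100% = high DMSO full killing control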
# [16] = growth inhibition of RCMB18 medulloblastoma cells, cell-based, cisplatin and BGB IC40 combos (AID 1671462); conditions: stronger effect = higher value;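 also: cells exposed to compound for four days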
# [17] = growth inhibition of CRL1545 osteosarcoma cells, cell-based, cisplatin and BGB IC20 combos (AID 1671464); conditions: stronger effect = higher value;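 also: cells exposed to compound for 96 hours before readout; 0% = vehicle DMSO and 100% = high DMSO killing control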
# [18] = measured here: combination with BGB IC40, at 0.05 µM
# [19] = measured here: with BGB IC20 combination, at 0.5 µM
# [20] = measured here: with cisplatin IC20 combination, at 0.5 µM
# [21] = measured here: combination with cisplatin, at 0.5 µM
# [22] = measured here: combination with cisplatin, at 5 µM
compound,measurement,setting,value
O=c1ccn(C2OC(CO)C(O)C2O)c(=O)[nH]1 (centres undefined),fold change,"[1]; stronger effect = lower value, cell number ratio, induced over uninduced",0.86 (inactive)
same,fold change,[1]; measured here: relative caspase fold change +Dox/-Dox,0.784
same,cell count,"[1]; measured here: total cells with miR-34 induction, stronger effect = lower value",8240
same,cell count,[1]; measured here: total cells without miR-34 induction,9580
same,z-score,"[2]; MELAS cybrid survival, CellTiter-Glo 48 h, stronger effect = higher value",-0.15 (inactive)
same,z-score,"[2]; Rieske KO mouse fibroblast survival, CellTiter-Glo 72 h",0.496
same,inhibition,"[3]; at 0.5 µM, stronger effect = higher value",-8.26% (inactive) and 22% (inactive)
same,inhibition,"[3]; measured here: combination with BGB IC20, at 0.005 µM",10.5% and -21.6%
same,inhibition,"[3]; measured here: combination with BGB IC40, at 0.005 µM",8.95% and -30.9%
same,inhibition,[3]; [18],17.3% and -34.8%
same,inhibition,"[3]; measured here: combination with cisplatin, at 0.5 µM, stronger effect = higher value",37.5% and 6.75%
same,inhibition,"[3]; measured here: combination with cisplatin, at 5 µM, stronger effect = higher value",-10.3% and -15.6%
same,inhibition,"[4]; BGB combo, at 5 µM",17.7% and -13.8%
same,inhibition,[4]; at 0.5 µM,23.7% (inactive) and 2.11% (inactive)
same,inhibition,"[4]; cisplatin combo, at 5 µM",22% and -0.337%
same,inhibition,[4]; [19],17.2% and -17.5%
same,inhibition,[4]; [20],35.5% and -0.199%
same,inhibition,"[4]; single agent, at 5 µM",18.6% and -37.8%
same,inhibition,"[5]; BGB IC20 combo, at 0.005 µM",12.4% and 14.9%
same,inhibition,"[5]; BGB IC40 combo, at 0.005 µM",6.25% and -39.4%
same,inhibition,"[5]; BGB IC40 combo, at 0.05 µM",-7.22% and -39.4%
same,inhibition,[5]; at 0.5 µM,-8.08% (inactive) and -24.1% (inactive)
same,inhibition,"[5]; cisplatin combo, at 0.05 µM",-11.1% and -43.3%
same,inhibition,"[5]; cisplatin combo, at 0.5 µM",4.25% and -24.8%
same,inhibition,"[5]; cisplatin combo, at 5 µM",-7.38% and -52.9%
same,inhibition,"[5]; measured here: 5 uM single agent, at 5 µM",7.59% and -39.4%
same,inhibition,[6]; at 0.5 µM,-5.2% (inactive) and -14.4% (inactive)
same,inhibition,[6]; [18],-12.7% and -13.9%
same,inhibition,[6]; [21],-10% and 2.17%
same,inhibition,[6]; [22],-46% and -44.9%
same,inhibition,[7]; at 0.5 µM,10.7% (inactive) and -20.8% (inactive)
same,inhibition,"[7]; measured here: with BGB IC20, at 0.5 µM",10.2% and -46.4%
same,inhibition,"[7]; measured here: with BGB IC20, at 5 µM",15% and -44.4%
same,inhibition,"[7]; measured here: with cisplatin IC20, at 0.5 µM",7.75% and -5.03%
same,inhibition,"[7]; measured here: with cisplatin IC20, at 5 µM",1.8% and -45.1%
same,inhibition,"[7]; single agent, at 5 µM",13% and -28.4%
same,inhibition,[8]; at 0.5 µM,9.28% (inactive) and -75.8% (inactive)
same,inhibition,"[8]; measured here: combination with BGB at IC20, at 0.5 µM",0.692% and -94%
same,inhibition,"[8]; measured here: combination with cisplatin at IC20, at 0.5 µM",13.9% and -68.3%
same,inhibition,[9]; at 0.5 µM,6.18% (inactive) and -13.5% (inactive)
same,inhibition,"[9]; measured here: combo with BGB at IC20, at 0.5 µM",2.23% and -12.6%
same,inhibition,"[9]; measured here: combo with cisplatin at IC20, at 0.5 µM",13.4% and -11.6%
same,inhibition,[10]; at 0.5 µM,16.3% (inactive) and -6.23% (inactive)
same,inhibition,"[10]; measured here: inhibition with BGB combination, at 0.05 µM",-2.12% and -33.8%
same,inhibition,"[10]; measured here: inhibition with cisplatin combination, at 0.05 µM",36.9% and -21.3%
same,inhibition,[11]; at 0.5 µM,6.19% (inactive) and -21.5% (inactive)
same,inhibition,[11]; [21],9.72% and -11.9%
same,inhibition,[11]; [22],14.1% and -81.5%
same,inhibition,[12]; at 0.5 µM,10.4% (inactive) and -39.6% (inactive)
same,inhibition,"[12]; measured here: BGB combination, at 0.5 µM",7.3% and -43.2%
same,inhibition,"[12]; measured here: BGB combination, at 5 µM",8.01% and -19.5%
same,inhibition,"[12]; measured here: cisplatin combination, at 0.5 µM",12.2% and -58.5%
same,inhibition,"[12]; measured here: cisplatin combination, at 5 µM",2.73% and -39.8%
same,inhibition,"[13]; BGB combination, concentration series, at 5 µM",8.48% and -29.5%
same,inhibition,[13]; at 0.5 µM,10.7% (inactive) and -14.6% (inactive)
same,inhibition,"[13]; cisplatin combination, concentration series, at 5 µM",-14.1% and -9.02%
same,inhibition,[14]; at 0.5 µM,8.08% (inactive) and -8.91% (inactive)
same,inhibition,"[14]; measured here: combo with BGB IC20, at 0.5 µM",10.4% and -14.8%
same,inhibition,"[14]; measured here: combo with cisplatin IC20, at 0.5 µM",12.5% and -5.12%
same,inhibition,[15]; at 0.5 µM,5.91% (inactive) and -28.7% (inactive)
same,inhibition,"[15]; cisplatin combination, at 0.5 µM",-2.3% and -6.58%
same,inhibition,"[15]; cisplatin combination, at 5 µM",-4.68% and -1.56%
same,inhibition,"[15]; measured here: BGB IC40 combination 0.05 uM, at 0.05 µM",39.8% and -13.1%
same,inhibition,"[15]; single agent, at 5 µM",-4.18% and -25.9%
same,inhibition,[16]; at 0.5 µM,11% (inactive) and -17.5% (inactive)
same,inhibition,"[16]; cisplatin combo, at 5 µM",10.7% and -4.43%
same,inhibition,"[16]; measured here: BGB IC40 combination, at 0.05 µM",15.8% and -34.3%
same,inhibition,[16]; [21],22.8% and -4.28%
same,inhibition,"[16]; single agent, at 5 µM",-1.69% and -19.5%
same,inhibition,[17]; at 0.5 µM,11.7% (inactive) and -2.83% (inactive)
same,inhibition,[17]; [19],-2.36% and -19.1%
same,inhibition,[17]; [20],17.5% and 3.15%
same,inhibition,"[17]; single agent, at 0.05 µM",32.6% and -48.2%
same,inhibition,"[17]; single agent, at 5 µM",-21.6% and -1.48%
